Test results as given in the supplement of paper PMC8047044.
Counter-ions that a name gives are not always drawn.

Test system: Neuro-2a
Experiment: neurite formation score, plate-normalized to DMSO control mean 5.04 (score (0-8 scale)); higher = more or longer neurites
Details: 1 µM
Experimental: (§1)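 Neuro-2a mouse neuroblastoma cells in PLL-coated 96-well plates were pre-treated for 1 h in DMEM(+) with each kinase inhibitor at 1 µM, then switched to serum-free DMEM(-) with inhibitor to induce neurite outgrowth and fixed about 2-3 h later. Three blinded observers scored neurite formation from 0 (no neurites) to 8 (long neurites on almost all cells).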

Row | Structure (SMILES) | neurite formation score
1 | CNCc1ccc(-c2cc(-c3nc(-c4ccc(S(=O)(=O)C(C)C)cc4)cnc3N)on2)cc1 | 1.29
2 | O=C1NCCCc2c1oc1ccc(O)cc21 | 5.29
3 | CCn1c(-c2nonc2N)nc2c(C#CC(C)(C)O)ncc(OC[C@H]3CCCNC3)c21 | 4.02
4 | CCN(CC)CCCC(C)Nc1nc(C)cc(Nc2ccc3nc(C)cc(N)c3c2)n1 (centres undefined) | 4.91
5 | COc1cc2ncnc(Nc3ccc(F)c(Cl)c3)c2cc1OCCCN1CCOCC1 [Gefitinib (ZD1839)] | 4.24
6 | O=C(Nc1ccc(-c2ccnc(Nc3ccc(N4CCOCC4)cc3)n2)cc1)C1CCCN1 (centres undefined) | 4.02
7 | CNc1nc(Nc2ccc(C(=O)N3CCOCC3)cc2OC)ncc1Cl | 4.96
8 | CC(C)c1cc(CNc2nc(Nc3cc(C4CC4)[nH]n3)cc(N3CCN(C)CC3)n2)on1 | 0.692
9 | CCN(CC)CCNC(=O)c1c(C)[nH]c(/C=C2\C(=O)Nc3ccc(F)cc32)c1C [Sunitinib malate] | 5.57
10 | Cc1ccc(C(=O)Nc2cccc(C(F)(F)F)c2)cc1Nc1nc(-c2cccnc2)nc2c1cnn2C | 3.96
11 | Cc1ccc(NC(=O)c2cccc(C(C)(C)C#N)c2)cc1Nc1ccc2ncn(C)c(=O)c2c1 | 5.24
12 | Cc1cnc(Nc2ccc(N3CCN(C)CC3)cc2)nc1Nc1cccc(S(=O)(=O)NC(C)(C)C)c1 | 2.36
13 | Cc1ccc(C(=O)Nc2ccc(CN3CCN(C)CC3)c(C(F)(F)F)c2)cc1C#Cc1cnc2[nH]ncc2c1 | 0.626
14 | C#Cc1cccc(Nc2ncnc3cc(OCCOC)c(OCCOC)cc23)c1 [Erlotinib Hydrochloride] | 4.57
15 | CC(C)c1cnn2c(NCc3ccccc3)cc(NCCCCCCN)nc12 | 4.57
16 | CN([C@@H](Cc1ccc(OS(=O)(=O)c2cccc3cnccc23)cc1)C(=O)N1CCN(c2ccccc2)CC1)S(=O)(=O)c1cccc2cnccc12 | 2.9
17 | CN(C)Cc1cccc(N=C(c2ccccc2)c2c(O)[nH]c3cc(C(N)=O)ccc23)c1 | 4.24
18 | CN(c1ccccc1CNc1nc(Nc2ccc3c(c2)CC(=O)N3)ncc1C(F)(F)F)S(C)(=O)=O | 4.29
19 | COc1ccc(C(=O)Nc2sc3c(c2C(N)=O)CCCC3)cc1OC | 4.57

Row | Structure (SMILES) | neurite formation score
20 | O=[N+]([O-])c1ccc(Nc2nc(N3CCOCC3)nc(N3CCOCC3)n2)cc1 | 4.21
21 | Cc1nc(-c2cn3c(n2)-c2ccc(-c4cnn(C(C)(C)C(N)=O)c4)cc2OCC3)n(C(C)C)n1 | 5.29
22 | Cn1cc(/C=C2\C(=O)Nc3cccnc32)c2ccccc21 | 4.54
23 | CCCCCCCCCCCC(=O)OCC(CO)OC(=O)CCCCCCCCCCC (centres undefined) [1,2-Dilauroyl-sn-glycerol] | 4.54
24 | Cc1c(F)cc(C(=O)NC2CC2)cc1-c1ccc(C(=O)NCC(C)(C)C)cn1 [Losmapimod] | 5.21
25 | Cc1cc(Nc2ncc(Cl)c(Nc3ccccc3S(=O)(=O)C(C)C)n2)c(OC(C)C)cc1C1CCNCC1 | 4.24
26 | Clc1ccc(Nc2nnc(Cc3ccncc3)c3ccccc23)cc1 [Vatalanib] | 4.69
27 | O=C1NC(=NCc2cccs2)S/C1=C\c1ccc2ncccc2c1 | 5.63
28 | O=C(/C=C/c1ccc2ccccc2n1)c1ccncc1 | 5.21
29 | COc1cc2ncnc(Nc3ccc(F)c(Cl)c3)c2cc1NC(=O)/C=C/CN1CCCCC1 | 4.9
30 | c1nc2c(NC3CCCCC3)nc(Nc3ccc(N4CCOCC4)cc3)nc2[nH]1 [Reversine] | 5.02
31 | O=C(NCCO)c1cccc(-c2cc(Nc3ccc(OC(F)(F)F)cc3)ncn2)c1 | 5.63
32 | CS(=O)(=O)CCNCc1ccc(-c2ccc3ncnc(Nc4ccc(OCc5cccc(F)c5)c(Cl)c4)c3c2)o1 [Lapatinib] | 4.24
33 | CN1CCN(c2ccc(Nc3cc(-c4cccc(-n5ccc6cc(C7CC7)cc(F)c6c5=O)c4CO)cn(C)c3=O)nc2)CC1 | 5.63
34 | Cc1nc(Nc2n[nH]c3c2CN(C(=O)N[C@H](CN(C)C)c2ccccc2)C3(C)C)c2sccc2n1 | 4.02
35 | Cc1ccc(S(=O)(=O)/C=C/C#N)cc1 | 5.14
36 | N#Cc1c(Oc2ccc(F)c(NC(=O)Cc3cccc(C(F)(F)F)c3)c2)ccc2nc(NC(=O)C3CC3)sc12 | 1.9
37 | Cn1sc(=O)n(Cc2ccccc2)c1=O | 2.96

Test system: Neuro-2a
Experiment: as above
Details: 0.1 µM
Experimental: as §1, with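 “at 0.1” for “at 1”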

Row | Structure (SMILES) | neurite formation score
38 | CNCc1ccc(-c2cc(-c3nc(-c4ccc(S(=O)(=O)C(C)C)cc4)cnc3N)on2)cc1 | 3.25
39 | O=C1NCCCc2c1oc1ccc(O)cc21 | 4.58
40 | CCn1c(-c2nonc2N)nc2c(C#CC(C)(C)O)ncc(OC[C@H]3CCCNC3)c21 | 3.25
41 | CCN(CC)CCCC(C)Nc1nc(C)cc(Nc2ccc3nc(C)cc(N)c3c2)n1 (centres undefined) | 5.38
42 | COc1cc2ncnc(Nc3ccc(F)c(Cl)c3)c2cc1OCCCN1CCOCC1 [Gefitinib (ZD1839)] | 4.88
43 | O=C(Nc1ccc(-c2ccnc(Nc3ccc(N4CCOCC4)cc3)n2)cc1)C1CCCN1 (centres undefined) | 4.92
44 | CNc1nc(Nc2ccc(C(=O)N3CCOCC3)cc2OC)ncc1Cl | 4.58
45 | CC(C)c1cc(CNc2nc(Nc3cc(C4CC4)[nH]n3)cc(N3CCN(C)CC3)n2)on1 | 4.92
46 | CCN(CC)CCNC(=O)c1c(C)[nH]c(/C=C2\C(=O)Nc3ccc(F)cc32)c1C [Sunitinib malate] | 5.21
47 | Cc1ccc(C(=O)Nc2cccc(C(F)(F)F)c2)cc1Nc1nc(-c2cccnc2)nc2c1cnn2C | 4.25
48 | Cc1ccc(NC(=O)c2cccc(C(C)(C)C#N)c2)cc1Nc1ccc2ncn(C)c(=O)c2c1 | 4.88
49 | Cc1cnc(Nc2ccc(N3CCN(C)CC3)cc2)nc1Nc1cccc(S(=O)(=O)NC(C)(C)C)c1 | 2.58
50 | Cc1ccc(C(=O)Nc2ccc(CN3CCN(C)CC3)c(C(F)(F)F)c2)cc1C#Cc1cnc2[nH]ncc2c1 | 2.58
51 | C#Cc1cccc(Nc2ncnc3cc(OCCOC)c(OCCOC)cc23)c1 [Erlotinib Hydrochloride] | 5.21
52 | CC(C)c1cnn2c(NCc3ccccc3)cc(NCCCCCCN)nc12 | 4.88
53 | CN([C@@H](Cc1ccc(OS(=O)(=O)c2cccc3cnccc23)cc1)C(=O)N1CCN(c2ccccc2)CC1)S(=O)(=O)c1cccc2cnccc12 | 4.54
54 | CN(C)Cc1cccc(N=C(c2ccccc2)c2c(O)[nH]c3cc(C(N)=O)ccc23)c1 | 4.54
55 | CN(c1ccccc1CNc1nc(Nc2ccc3c(c2)CC(=O)N3)ncc1C(F)(F)F)S(C)(=O)=O | 3.58
56 | COc1ccc(C(=O)Nc2sc3c(c2C(N)=O)CCCC3)cc1OC | 4.71

Row | Structure (SMILES) | neurite formation score
57 | O=[N+]([O-])c1ccc(Nc2nc(N3CCOCC3)nc(N3CCOCC3)n2)cc1 | 5.08
58 | Cc1nc(-c2cn3c(n2)-c2ccc(-c4cnn(C(C)(C)C(N)=O)c4)cc2OCC3)n(C(C)C)n1 | 4.92
59 | Cn1cc(/C=C2\C(=O)Nc3cccnc32)c2ccccc21 | 4.08
60 | CCCCCCCCCCCC(=O)OCC(CO)OC(=O)CCCCCCCCCCC (centres undefined) [1,2-Dilauroyl-sn-glycerol] | 5.08
61 | Cc1c(F)cc(C(=O)NC2CC2)cc1-c1ccc(C(=O)NCC(C)(C)C)cn1 [Losmapimod] | 4.75
62 | Cc1cc(Nc2ncc(Cl)c(Nc3ccccc3S(=O)(=O)C(C)C)n2)c(OC(C)C)cc1C1CCNCC1 | 5.21
63 | Clc1ccc(Nc2nnc(Cc3ccncc3)c3ccccc23)cc1 [Vatalanib] | 4.92
64 | O=C1NC(=NCc2cccs2)S/C1=C\c1ccc2ncccc2c1 | 4.25
65 | O=C(/C=C/c1ccc2ccccc2n1)c1ccncc1 | 3.08
66 | COc1cc2ncnc(Nc3ccc(F)c(Cl)c3)c2cc1NC(=O)/C=C/CN1CCCCC1 | 4.88
67 | c1nc2c(NC3CCCCC3)nc(Nc3ccc(N4CCOCC4)cc3)nc2[nH]1 [Reversine] | 4.92
68 | O=C(NCCO)c1cccc(-c2cc(Nc3ccc(OC(F)(F)F)cc3)ncn2)c1 | 4.92
69 | CS(=O)(=O)CCNCc1ccc(-c2ccc3ncnc(Nc4ccc(OCc5cccc(F)c5)c(Cl)c4)c3c2)o1 [Lapatinib] | 4.88
70 | CN1CCN(c2ccc(Nc3cc(-c4cccc(-n5ccc6cc(C7CC7)cc(F)c6c5=O)c4CO)cn(C)c3=O)nc2)CC1 | 4.58
71 | Cc1nc(Nc2n[nH]c3c2CN(C(=O)N[C@H](CN(C)C)c2ccccc2)C3(C)C)c2sccc2n1 | 4.92
72 | Cc1ccc(S(=O)(=O)/C=C/C#N)cc1 | 2.42
73 | N#Cc1c(Oc2ccc(F)c(NC(=O)Cc3cccc(C(F)(F)F)c3)c2)ccc2nc(NC(=O)C3CC3)sc12 | 4.54
74 | Cn1sc(=O)n(Cc2ccccc2)c1=O | 4.25
